CYP2C9 act: CYP2C9 (human) activation; P11712; recombinant CYP2C9, luciferin-H conversion, luminescence; stronger effect = higher value; factor 1 = untreated enzyme, 0 = blocked; activation factor at 5 µM; hit rate 1.4% among 96,000; AID 1024;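 active = activation factor of 2 or more for CYP2C9 at a 5 µM dose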
CYP2C19 inh: human CYP2C19 inhibition; P33261; CYP2C19 Supersomes, luciferin-H EGE luminescence, 30 min; inhibition, % at 5 µM; hit rate 21% among 96,000;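 active = CYP2C19 inhibition above a set limit at 5 µM in the primary screen, cut at about 50% in these data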
Target sequence (P33261 whole entry, looked up): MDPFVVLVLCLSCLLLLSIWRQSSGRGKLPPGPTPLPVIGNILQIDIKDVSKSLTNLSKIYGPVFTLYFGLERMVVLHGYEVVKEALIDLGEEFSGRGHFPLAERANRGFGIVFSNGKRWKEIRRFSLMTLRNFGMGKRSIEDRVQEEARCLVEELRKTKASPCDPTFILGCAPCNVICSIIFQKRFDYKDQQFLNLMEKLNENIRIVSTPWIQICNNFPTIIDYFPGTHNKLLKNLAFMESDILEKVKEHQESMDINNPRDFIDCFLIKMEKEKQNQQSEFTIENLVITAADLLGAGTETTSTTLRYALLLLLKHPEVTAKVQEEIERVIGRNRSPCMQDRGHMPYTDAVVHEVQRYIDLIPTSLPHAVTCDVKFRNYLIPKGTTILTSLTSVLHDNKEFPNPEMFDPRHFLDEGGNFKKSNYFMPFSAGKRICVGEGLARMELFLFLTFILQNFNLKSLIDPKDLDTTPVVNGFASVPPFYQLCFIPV
CYP2C19 act: increases human CYP2C19 enzyme activity; P33261; recombinant CYP2C19, luciferin-H EGE luminescence; stronger effect = higher value; 0 = fully inhibited enzyme, 1 = untreated enzyme; activation factor at 5 µM; 96,000 tested, under 10 active;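 active = activation factor of at least 2 at 5 µM in the primary screen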
sEH inh: inhibitors of human soluble epoxide hydrolase | P34913 | recombinant human sEH enzymatic activity assay | inhibition, % at 2 µM | hit rate 0.34% among 91,000; in the data active = inhibition above about 80%
CYP2C9 inh: blocks human cytochrome P450 2C9; CYP2C9 Supersomes, luciferin-H conversion, luminescence; inhibition, % at 5 µM; hit rate 20% among 96,000; AID 777;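 active = blocking of liver enzyme CYP2C9 beyond about 50% at 5 µM, limit read from the data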
sEH activator: increases human soluble epoxide hydrolase activity; P34913; purified human sEH enzymatic activity, activator screen; activation, % at 2 µM; hit rate 0.04% among 91,000; AID 717; in the data active = activation above about 37%
Of the large screens only hits and unclear results are named; the others gave an inactive call. Most compounds without a hit are left out; they make up all but 27% or so of the library.

COc1cccc(C(=O)NCCn2ccc3ccccc32)c1	CYP2C19 inh 78.9 (no result: sEH inh, sEH activator)
COc1cc(-n2c(=O)c3ccccc3n(Cc3ccccc3)c2=O)cc(OC)c1OC	CYP2C19 inh 62.5
Cc1cc(N2C(=O)C3C4C=CC(C4)C3C2=O)ccc1Br (stereo unspecified)	CYP2C19 inh 72.8
CCCC(=O)NC(c1ccc(OC)c(OC)c1)c1c(O)ccc2ccccc12 (stereo unspecified)	CYP2C19 inh 74, CYP2C9 inh 71
Cc1ccc(CSCC(=O)Nc2ccc3c(c2)OCO3)cc1	CYP2C19 inh 59.4
Cc1nc(CSc2ccc(Cl)cc2)cc(N2CCOCC2)n1	CYP2C19 inh 94.3
O=C(CC(c1ccccc1)c1ccccc1)NCCO	none
CC(=O)c1c(C(C)=O)c(C)n(-c2ccc(N)cc2)c1C	none
Cc1cc(=O)oc2c1c(C)nn2-c1ccc(C(=O)OC(C)C)cc1	none (no result: sEH inh, sEH activator)
CCOC(Cn1c(CCCO)nc2ccccc21)OCC	none
Cc1nnc(-c2cnn(-c3ccccc3)c2N)n1Cc1ccncc1	none
O=C1CC(c2ccsc2)c2cc3c(cc2N1)OCCO3 (stereo unspecified)	none (no result: sEH inh, sEH activator)
COc1ccc(Cn2c(CCC(=O)NCc3ccco3)nc3cccnc32)cc1	none
Cn1c(NCc2ccccc2)nc2c1c(=O)n(Cc1ccc(Br)cc1)c(=O)n2C	CYP2C19 inh 88.8, CYP2C9 inh 97.1 (no result: sEH inh, sEH activator)
CCCc1ccc(OCCNC(=O)CC)cc1	CYP2C19 inh 56
CCCCn1c(NC(=O)c2ccccc2)c(C#N)c2nc3ccccc3nc21	CYP2C9 inh 81 (no result: sEH inh, sEH activator)
O=C(Nc1ccccc1C(=O)N1CCCC1)c1ccccc1	none (no result: CYP2C9 act, CYP2C19 inh, CYP2C19 act, CYP2C9 inh)
Cc1ccccc1C(=O)NCc1nnc(SCC(=O)N2c3ccccc3Sc3ccccc32)n1C	none
C=CCn1cc(C(=O)NCCOC)c(=O)c2cc(S(=O)(=O)N(CC)CC)ccc21	CYP2C9 inh 74.9
COc1ccc(S(=O)(=O)NC(C(C)C)C(C)C)cc1OC	none (no result: CYP2C9 act, CYP2C19 inh, CYP2C19 act, CYP2C9 inh)
COc1cccc(-c2nnc(SCc3nc4ccccc4[nH]3)n2N)c1	none
C=CCN(CC=C)C(=O)Cc1ccc(F)cc1	none
O=S(=O)(Nc1ccc(-c2nc3cccnc3s2)cc1)c1ccc(Cl)s1	CYP2C9 inh 100
Cc1cccc(NC(=O)N2CCN(Cc3ccccc3)CC2)c1	none (no result: CYP2C9 act, CYP2C19 inh, CYP2C19 act, CYP2C9 inh)
CCOC(=O)c1cc(-c2ccc(C#N)cc2)nc2c1c(C)nn2CCC#N	CYP2C9 inh 52
CC(Nc1cc(=O)n(C)c(=O)[nH]1)c1ccccc1 (stereo unspecified)	none
CCn1c(=O)cc(SCC(=O)N2CCN(c3ccccn3)CC2)c2ccccc21	CYP2C19 inh 72, CYP2C9 inh 51 (no result: sEH inh, sEH activator)
CCOc1ccc(CC(=O)N2CCN(c3ccc(N4CCOCC4)nn3)CC2)cc1OCC	none (no result: sEH inh, sEH activator)
CCOC(=O)C(CC)Sc1nc(N)c(NC(=O)c2ccc(OC)c(OC)c2)c(=O)[nH]1 (stereo unspecified)	none
COc1ccccc1NC(=O)CCN1CCCCCC1	none
Cc1n[nH]c(C)c1S(=O)(=O)N1CCCCCC1	none
O=C(NCCCN=C1NS(=O)(=O)c2ccccc21)c1ccc(S(=O)(=O)N2CCOCC2)cc1	none
CCS(=O)(=O)N1CCN(c2ccccc2F)CC1	CYP2C19 inh 50, CYP2C9 inh 90
Cc1ccccc1OCc1nc2ccccc2c(=O)n1N	CYP2C19 inh 52.7, CYP2C9 inh 50.3
COC(=O)c1cccc(NC(=O)CCCOc2cccc(C)c2)c1	CYP2C19 inh 76.2, CYP2C9 inh 58.0
CCOC(=O)c1ccc(NC(=O)C(CC)CC)cc1	CYP2C19 inh 55
O=C(CSc1nnnn1-c1ccccc1Cl)Nc1ccc2c(c1)OCCO2	none
O=C(c1ccccc1)N1CCN(C(=O)N2CCOCC2)CC1	none
C=CCn1c(=O)c2c3c(sc2n2c(Nc4ccccc4)nnc12)CCCC3	none
CCCCNC(=O)CS(=O)Cc1nc(-c2cccc(Cl)c2)oc1C (stereo unspecified)	CYP2C9 inh 61.9 (no result: sEH inh, sEH activator)
O=C(CSc1nnc(COc2cccc3ccccc23)o1)N1CCN(C(=O)c2ccco2)CC1	none (no result: CYP2C9 act, CYP2C19 inh, CYP2C19 act, CYP2C9 inh)
Cc1ccc(NS(=O)(=O)c2ccc(C(=O)N3CCN(c4ccccn4)CC3)cc2)cc1	none
COCC(=O)NC1CCN(CC(=O)Nc2ccc(OC)cc2[N+](=O)[O-])CC1	none
COc1ccc(NC(=O)CN(C)S(=O)(=O)c2ccc(Cl)cc2)cc1Cl	none
CCOP(=O)(OCC)C(C#N)=C1SCN(c2ccc(Cl)cc2)CS1	CYP2C9 inh 61
COc1ccccc1C(=O)NC(C)C(c1cccs1)N1CCN(C)CC1 (stereo unspecified)	none (no result: CYP2C9 act, CYP2C19 inh, CYP2C19 act, CYP2C9 inh)
Cc1nc2ncnn2c(C)c1CCC(=O)NCc1ccco1	none
COc1ccc(Cl)cc1NC(=O)N1CCN(CCc2ccccc2)CC1	CYP2C9 act 2.3, CYP2C19 inh 73.1
COc1ccccc1NC(=O)c1cccc(S(=O)(=O)N2CCOCC2)c1	none
COCCCNC(=O)CN1C(=O)CSc2ncccc21	none (no result: sEH inh, sEH activator)
CCCCC(=O)Nc1ccc(C(=O)NCc2ccncc2)cc1	CYP2C19 inh 63, CYP2C9 inh 70
COc1cccc(Nc2ncnc3nc[nH]c23)c1	none
CCC1CCCCN1C(=O)COC(=O)c1cc2ccccc2cc1O (stereo unspecified)	CYP2C19 inh 53.3 (no result: sEH inh, sEH activator)
CCOc1cc(/C=N/n2cnnc2)ccc1O	none
Nc1nc(SCc2c(F)cccc2Cl)[nH]c(=O)c1-c1ccccc1	none
COc1cc2c(cc1NC(=O)c1cc(-c3cccnc3)nc3ccc(C)cc13)oc1ccccc12	CYP2C9 inh 75
Nc1nc(Cn2nnc(-c3ccccc3Cl)n2)nc(N2CCOCC2)n1	CYP2C19 inh 55 (no result: sEH inh, sEH activator)
COC(=O)c1ccc(CSc2nc3ccc(C)cc3[nH]2)o1	CYP2C19 inh 93, CYP2C9 inh 83
O=S(=O)(c1ccc2c(c1)OCCCO2)N1CCNCC1	none
Cc1ccc2nc(-c3cccc(NC(=O)c4ccco4)c3)[nH]c2c1	CYP2C19 inh 90.6, CYP2C9 inh 90.8
Cc1cc(C)nc(NS(=O)(=O)c2ccccc2)n1	none
OCC1(C2=NOC(O)(C(F)(F)F)C2)CCCCC1 (stereo unspecified)	none
O=C(c1ccccc1Cl)N1CCCC(c2nc3c(nnn3Cc3ccccc3)c(=O)[nH]2)C1 (stereo unspecified)	CYP2C9 inh 84

Bioassay records as filed in PubChem.
